Source: PubChem BioAssay AID624117 (National Center for Advancing Translational Sciences (NCATS), 2012)
Inconclusive results are not listed. Active and inactive are the calls of the source. Calls follow the shape of the dose curve; as a rule, active = well fitted curve in the direction sought with a large enough effect; inconclusive = small, poorly fitted or top-dose-only effect, or another doubt; inactive = no such curve, though single readings can be large or run the other way.

assay: qHTS Assay for Rab9 Promoter Activators: Hit Validation Using Renilla Luciferase Read-Out; details: Huh7 NPC1 promoter Renilla luciferase reporter, 24 h; series mostly up to 76.9 µM
Summary of the method: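 Huh7 cells stably carrying NPC promoter-luciferase, 1,500 cells/well, exposed to compound for 24 h at 37 deg C. Luminescence read 10 min after […] addition; validation of firefly-read primary hits.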

Potency, inactive:
COc1ccc(/C=C\C(=O)c2c(O)ccc3c(C)cc(=O)oc23)cc1OC, O=C(CSc1ncccn1)Nc1cccc2ccccc12, Cc1cccc(C)c1NC(=O)Nc1cccs1, CNC(=O)Cn1nc(C)c2ccccc2c1=O, Cc1ccc(S(=O)(=O)/N=C2\C=C(Nc3cccc(C(=O)O)c3)C(=O)c3ccccc32)cc1, N#CC/C(N)=N/NC(=O)CCCNc1ncc(C(F)(F)F)cc1Cl, NC(=O)C1(NC(=O)[C@@H]2CC3(CC(c4cccc(NC(=O)[C@@H]5CCC(=O)N5)c4)=NO3)CN2C(=O)c2ccccc2)CC1 (stereo partly drawn), CCc1cc(C(=O)Nc2ccccc2)cs1, CC(=O)NC(CCCN1C(=O)c2ccccc2C1=O)c1nnn(C)n1 (stereo not drawn), Cc1ccc(N=Cc2sc(O)c3ccccc23)c(C)c1, CCN(CC)S(=O)(=O)c1ccc(NCc2ccccn2)nc1, CCC(=O)NC(=S)Nc1ccc(N2CCOCC2)cc1, O=C(c1cccc(Oc2ccc([N+](=O)[O-])cc2)c1)N1CCOCC1, O=C(CSc1nnc(-c2ccccn2)o1)Nc1ccccc1F, CC(=O)Nc1ccc(-c2csc(Nc3ncccn3)n2)cc1, O=C(O)C1=CC[C@@H](c2ccc(Cl)cc2)N(S(=O)(=O)c2ccc(Cl)cc2)[C@H]1c1ccccc1, CCCNC(=O)C1CCN(S(=O)(=O)c2ccc3[nH]c(=O)ccc3c2)CC1, COc1ccc(NC(=O)CN(C)C(=O)c2ccc(=O)[nH]c2)cc1, O=C(CCCn1c(=O)oc2ccccc21)N1CCN(c2ccccn2)CC1, CC(C)C(NC(=O)c1ccc([N+](=O)[O-])cc1Cl)C(=O)N1CCCC1 (stereo not drawn), Cc1cc(C)c2c(N)c(C(=O)Nc3ccc([N+](=O)[O-])cc3)sc2n1, CCC(=O)Nc1cc(-c2cc3ccccc3oc2=O)ccc1OC, CCOC(=O)c1ccc(NC(=O)Oc2cc(C)c(Cl)cc2C(C)C)cc1, CC1CCCN(S(=O)(=O)c2ccc(C(=O)Nc3nnc(-c4ccncc4)o3)cc2)C1 (stereo not drawn), CC1=C(C(=O)OC2CCCC(C)C2)C(c2ccccc2)NC(=O)N1 (stereo not drawn), O=C(NC1CCCC1)C(c1ccc(F)cc1)N(C(=O)c1csnn1)c1ccccc1 (stereo not drawn), Cc1cccc(NC(=O)CSc2nc3ccccc3o2)c1, Cc1ccccc1NC(=O)Cc1nc(COC(=O)CC(C)c2ccccc2)cs1 (stereo not drawn), O=C(Nc1ccc(-c2nc3cccnc3s2)cc1)c1ccc(Cl)nc1, COC(=O)c1ccc(NC(=O)c2ccc3nc(C)sc3c2)cc1, O=C(Nc1nc2ccc(F)cc2s1)c1ccc(N2CCCC2=O)cc1, COc1ccccc1N(C(=O)c1snc(C(N)=O)c1N)C(C(=O)NC1CCCCC1)c1cccc(OC)c1OC (stereo not drawn), O=[N+]([O-])c1cnccc1Nc1ccc(F)cc1, COc1ccccc1C(=O)Nc1nnc(SCC(=O)NC2CCCC2)s1, Cc1nn(CCCC(=O)NCc2ccc(F)cc2)c(C)c1[N+](=O)[O-], COc1ccc(-c2nnc(SCC(=O)/C(C#N)=C(\C)N)o2)cc1, CC1CCc2sc(C(=O)NNC(=S)NC3CC3)cc2C1 (stereo not drawn), O=C(CCN1C(=O)c2ccccc2C1=O)Nc1ccc(-c2nc3ccccc3s2)cc1
